The text below walks through data of PubChem BioAssay (Tox21).

A short description of assay [1]: qHTS assay for small molecules that induce genotoxicity in human embryonic kidney cells expressing luciferase-tagged ATAD5 (AID 651632). Further: nearly all actives have a fitted effect of over 15% in size. Further: potency means the concentration at half of the fitted maximal effect. In a few lines: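 Reporter cells (HEK293T) express luciferase-tagged ATAD5, a protein that accumulates after DNA damage. Treat 16 hr at 37C/5% CO2, add Amplite, wait 30 min at RT, and read luminescence.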
(In qHTS, concentration-response curves come from the screen itself.)

The nature of assay [2]: qHTS assay for small molecule agonists of the p53 signaling pathway - cell viability (AID 651633; calls by dose curve; further: nearly all actives have a fitted effect of over 30% in size; further: potency means the concentration at half of the fitted maximal effect). In a few lines:
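p53RE-bla cells were treated with compound for 16 hours at 37 C. Cytotoxicity was then measured as CellTiter-Glo luminescence after 30 min at room temperature.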

The nature of assay [3]: qHTS assay for small molecules that induce genotoxicity in human embryonic kidney cells expressing luciferase-tagged ATAD5 - cell viability (AID 651634; calls by dose curve; further: nearly all actives have a fitted effect of over 25% in size; further: potency means the concentration at half of the fitted maximal effect). In a few lines: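 Seeding of 2,000 HEK293T ATAD5-luciferase cells per well preceded pin-tool compound transfer. Plates sat 15.5 hr at 37C under 5% CO2, then fluorescence was read after 30 min with CellTiter-Fluor.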
Assay [4] is described as follows: qHTS assay for small molecule disruptors of the mitochondrial membrane potential - cell viability (AID 720634; calls by dose curve;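 further: human HepG2 liver cancer cells; series mostly up to about 83 µM; nearly all actives have a fitted effect of over 20% in size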). In a few lines: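 Measuring cytotoxicity alongside mitochondrial potential, the screen quantified ATP by luminescence in HepG2 cells after 1 hr compound incubation and a 30 min room-temperature CellTiter-Glo step.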
Assay [5] can be described thus: qHTS assay to test for compound auto fluorescence at 590 nm (red) in HepG2 cells (AID 720674). An outline of the steps:
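Seeding: 2,000 HepG2 cells/well, MEM/10% FBS, overnight 37 C. Dosing: compound vs DMSO. Incubation: 1 hr, 37 C, 5% CO2. Read: fluorescence 540 ex/590 em, Rose Bengal sodium as red reference.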

Assay [6] can be described thus: qHTS assay to test for compound auto fluorescence at 535 nm (green) in HepG2 cells (AID 720675).
The nature of assay [7]: qHTS assay to test for compound auto fluorescence at 460 nm (blue) in HEK293 cells (AID 720678). In a few lines: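 Blue read-out at excitation 405 nm and emission 460 nm follows overnight compound exposure of HEK293 cells at 37C in 5% CO2. Activity is given as auto fluorescence equivalency to triamterene.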
Assay [8] is described as follows: qHTS assay to test for compound auto fluorescence at 590 nm (red) in HEK293 cells (AID 720679). An outline of the steps: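 Red channel, Ex/Em 540/590nm; signal expressed as equivalency to Rose Bengal sodium. HEK293, 2,000 cells/well, 10% dialyzed FBS; 23 nL compound pinned after 4-5 hr attachment; overnight 37C/5% CO2 before reading.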
A short description of assay [9]: qHTS assay for small molecule disruptors of the mitochondrial membrane potential (AID 720635). Further: potency means the concentration at half of the fitted maximal effect. An outline of the steps:
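HepG2 cells exposed to compound 1 hr at 37C, then Mito-MPS dye 30 min. Ratio read of aggregate (540/590 nm) versus monomer (490/535 nm) fluorescence.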

Where “and” joins values, the source holds several entries; their conditions need not be identical. Equal entries are not always repeated. Results filed as inconclusive are left out. Calls of active or inactive are those of the source. Unless noted, the call rests on the fitted dose curve; in most records, active means well fitted curve in the direction sought with a large enough effect in the repeat runs; inconclusive means weak or mixed curves; inactive means no such curve, though single readings can be large; an effect the other way counts as inactive or inconclusive.

As for `Cc1cc(C(=O)NNCc2ccccc2)no1`, the Potency entry in [1], in [2], in assay [3], in assay [4], in assay [5] and in [6] was “inactive” throughout. Besides, the Potency result in assay [7] and in assay [8] was “inactive” each time.

`CC1C(=O)CC2C3(C)CCC2(C(C)C(=O)O)C(=O)C13` (stereo not given): the Potency entry in [1], in assay [2], in assay [3], in assay [4], in assay [5] and in assay [6] was “inactive” throughout. For the same molecule, the Potency entry in [7] and in assay [8] was “inactive” in each case.

Turning to `CC(/C=C/C=C(\C)C(=O)O[C@@H]1O[C@H](CO[C@@H]2O[C@H](CO)[C@@H](O)[C@H](O)[C@H]2O)[C@@H](O)[C@H](O)[C@H]1O)=C\C=C\C=C(C)\C=C\C=C(/C)C(=O)O[C@@H]1O[C@H](CO[C@@H]2O[C@H](CO)[C@@H](O)[C@H](O)[C@H]2O)[C@@H](O)[C@H](O)[C@H]1O`, the Potency result in assay [1], in assay [2], in assay [3], in [4], in assay [9] and in assay [5] was “inactive” each time. Further, the Potency entry in assay [6], in assay [7] and in assay [8] was “inactive” in each case.

Take `CC(C)N1CCN(c2ccc(OC[C@H]3CO[C@](Cn4cncn4)(c4ccc(Cl)cc4Cl)O3)cc2)CC1`: the Potency entry in [1], in [3], in assay [4], in [5], in assay [6] and in assay [7] was “inactive” throughout. For the same molecule, in [8], the Potency entry is “inactive”. In addition, the Potency in assay [2] is 11.4 µM (active).

On to `[O]=[Bi][O]C(=O)[O][Bi]=[O]`, for which the Potency result in assay [1], in assay [2], in [3], in [4], in assay [5] and in assay [6] was “inactive” throughout. Moreover, the Potency result in [7] and in assay [8] was “inactive” each time.

For `C[C@H](CCCC(C)(C)O)[C@H]1CC[C@H]2[C@@H]3CC=C4C[C@@H](O)CC[C@]4(C)[C@H]3CC[C@]12C`, the Potency result in assay [1], in assay [2], in assay [3], in [4], in assay [9] and in [6] was “inactive” throughout. The Potency result in [7] and in [8] was “inactive” throughout.

As to `Nc1nc2[nH]cc(CCc3ccc(C(=O)N[C@@H](CCC(=O)O)C(=O)O)cc3)c2c(=O)[nH]1`, the Potency result in assay [1], in assay [2], in [3], in assay [4], in [9] and in assay [6] was “inactive” each time. Further, the Potency result in [7] and in assay [8] was “inactive” throughout.

Take `C[C@H](/C=C/[C@H](C)C(C)(C)O)[C@H]1CC[C@H]2/C(=C/C=C3C[C@@H](O)C[C@H](O)C3)CCC[C@]12C`: the Potency entry in assay [1], in [3], in assay [4], in [5], in [6] and in assay [7] was “inactive” in each case. The Potency result in assay [8] was “inactive”. For the same molecule, in assay [2], the Potency was 8.41 µM (active).

Take `CC(CN1c2ccccc2Sc2cccnc21)N(C)C` (stereo not given): the Potency result in assay [1], in assay [2], in assay [3], in assay [4], in assay [5] and in assay [6] was “inactive” in each case. In addition, the Potency result in [7] and in [8] was “inactive” in each case.

In the case of `CCCCC(O)c1ccccc1` (stereo not given), the Potency entry in assay [1], in assay [3], in assay [4], in [9], in assay [5] and in [6] was “inactive” each time. In addition, the Potency entry in [7] and in [8] was “inactive” throughout. The Potency in assay [2] is 26.6 µM (active).

On to `CCN(CC)c1ccc(C(=C2C=CC(=[N+](CC)CC)C=C2)c2ccccc2)cc1`, for which the Potency in assay [1] was 2.37 µM (active); in assay [2], 1.68 µM (active); in [3] it was 7.5 µM (active); in assay [9], 0.266 µM (active). Besides, the Potency entry in assay [4], in [5], in [6], in [7] and in [8] was “inactive” in each case.

`COc1ccc2c(c1)OC(C)(C)C(c1ccccc1)C2c1ccc(OCCN2CCCC2)cc1` (stereo not given): the Potency result in [1], in assay [4], in assay [5], in assay [6], in [7] and in assay [8] was “inactive” throughout. The Potency is 29.8 µM (active) in assay [2] and 26.6 µM (active) in assay [3].

Take `CCOC(=O)c1c[nH]c2cc(OCC(C)C)c(OCC(C)C)cc2c1=O`: the Potency result in assay [1], in assay [2], in assay [3], in assay [4], in [9] and in assay [6] was “inactive” throughout. Moreover, the Potency entry in [7] and in assay [8] was “inactive” in each case.

`OCCN1CCN(CC/C=C2/c3ccccc3Sc3ccc(Cl)cc32)CC1`: the Potency result in [1], in assay [2], in [3], in assay [4], in [5] and in assay [6] was “inactive” throughout. The Potency result in [7] and in [8] was “inactive” throughout.

For `CC#CCC(C)[C@H](O)/C=C/[C@@H]1[C@H]2c3cccc(CCCC(=O)O)c3O[C@H]2C[C@H]1O` (stereo not given in full), the Potency entry in assay [1], in assay [2], in assay [3], in assay [4], in [5] and in assay [6] was “inactive” in each case. The Potency result in assay [7] and in [8] was “inactive” in each case.

Turning to `CC1(C)S[C@@H]2[C@H](NC(=O)C(N)c3ccccc3)C(=O)N2[C@H]1C(=O)OC1OC(=O)c2ccccc21` (stereo not given in full), the Potency entry in assay [1], in [2], in assay [3], in assay [4], in assay [5] and in assay [6] was “inactive” each time. Further, the Potency result in assay [7] and in assay [8] was “inactive” each time.

For the molecule `CCSc1ccc2c(c1)N(CCCN1CCN(C)CC1)c1ccccc1S2`, the Potency result in [1], in assay [2], in [3], in assay [4], in [5] and in assay [6] was “inactive” throughout. Moreover, the Potency result in [7] and in assay [8] was “inactive” each time.

As to `CCCCCCCCCCCC(=O)N(CCO)CCO`, the Potency entry in assay [1], in [2], in [3], in [4], in [5] and in assay [6] was “inactive” each time. Besides, the Potency result in assay [7] and in [8] was “inactive” in each case.

As to `CC(CCc1ccc(O)cc1)NCC(O)c1ccc(O)cc1` (stereo not given), the Potency entry in assay [1], in assay [2], in assay [3], in assay [4], in assay [9] and in [6] was “inactive” in each case. In addition, the Potency entry in [7] and in [8] was “inactive” throughout.

In the case of `C[C@H]1[C@@H](OC(=O)CCC(=O)O)O[C@@H]2OC3(C)CC[C@H]4[C@H](C)CC[C@@H]1[C@@]24OO3`, the Potency entry in assay [1], in assay [2], in [4], in [5], in assay [6] and in [7] was “inactive” in each case. The Potency entry in assay [8] is “inactive”. Besides, in [3], the Potency was 2.37 µM (active).

Turning to `CCN(CC)CCOCCOC(=O)C(CC)(CC)c1ccccc1`, the Potency entry in [1], in assay [2], in assay [3], in assay [4], in assay [5] and in assay [6] was “inactive” throughout. Also, the Potency result in [7] and in assay [8] was “inactive” in each case.

On to `COc1cc([C@@H]2c3cc4c(cc3C(O[C@@H]3O[C@@H]5CO[C@@H](C)O[C@H]5[C@H](O)[C@H]3O)C3COC(=O)[C@@H]32)OCO4)cc(OC)c1OP(=O)(O)O` (stereo not given in full), for which the Potency in assay [1] was 2.66 µM (active) and 6.68 µM (active). Moreover, the Potency result in assay [2], in [3], in assay [4], in [9], in assay [5] and in assay [6] was “inactive” each time. The Potency entry in [7] and in [8] was “inactive” throughout.
